Experimental findings from PubChem BioAssay (NCI) are described below.

Each structure is given as a SMILES string. Values joined by “and” are separate entries in the source; they are usually repeats but may differ in a detail not shown here. Equal entries are not always repeated. The panel holds about 83,000 compounds, 20% with a hit somewhere; the sample as a whole holds those more often.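 Single-dose data. Exposure time 48 hours. Values below 10 considered active.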 Active and inactive are the calls of the source.

In the first assay the test system is SF-268 CNS. Nature of the assay: NCI-60 one-dose screen, 48 h (100 = growth as untreated, 0 = no growth, -100 = all killed). The following applies: 10 µM unless noted.
For the molecule `O=C1/C(=C/c2ccccc2)CN(C(=O)C(Cl)Cl)C/C1=C\c1ccccc1`, the growth was 35.7% (inactive).

For the molecule `Cc1ccc(S(=O)(=O)OC[C@@]2(C)CC[C@]3(C)CC[C@]4(C)C(=CC[C@@H]5[C@@]6(C)CCCNC(C)(C)[C@@H]6CC[C@]54C)[C@@H]3C2)cc1`, the growth is -55.2% (active).

For the molecule `O=C1/C(=C/c2cn(-c3ccccc3)nc2-c2ccccc2)SC(=S)N1c1ccc(Cl)cc1`, the growth was 62.5% (inactive). On the same count and under the same terms, with `O=c1ccc2nc(-c3ccccn3)nn(-c3ccccc3)c-2c1` the figure was 98% (inactive); with `C[C@@H]1CC[C@@H]2[C@@H]1[C@H](OC(=O)/C=C/c1ccccc1)[C@]1(c3ccccc3)C[C@@H](NC(=O)CO)[C@@]2(C)O1`, 93.6% (inactive).

The test system of another assay is SF-295 CNS. The assay is described as above. The settings on record: 10 µM unless noted.
`COc1ccc2c(c1)c(-c1nc(-c3c[nH]c4c(Cl)nccc34)cs1)cn2C`: the growth was 97.2% (inactive). As for `C[C@]12CCc3c(ccc4cc(O)ccc34)[C@@H]1C[C@H](O)[C@@H]2O`, the growth was 95.3% (inactive). The same measure, in the same setting: with `ON=C1CCCCCCCC1` the figure was 105% (inactive) and 103% (inactive); with `CCCCCCCCCCCCCCCC[N+](C)(C)CCN(Cc1ccc(OC)cc1)c1ncccn1`, -90.6% (active). With `Cc1nc2sc(C(=O)Nc3cccc4ncccc34)c(N)c2cc1C(C)O` (centres undefined), the growth is 59.8% (inactive). Take `C=C[C@]1(C)C=C2CC[C@@H]3C(C)(C)C(=O)CC[C@@]3(C)[C@@H]2CC1`: the growth was 101% (inactive). As to `CC[C@H](C)[C@H](NC(=O)[C@H](CCCCN)NC(=O)[C@H](CCCCN)NC(=O)[C@@H](NC(=O)[C@@H](NC(=O)[C@@H](N)Cc1cnc[nH]1)[C@@H](C)CC)[C@@H](C)CC)C(=O)N[C@@H](CCCNC(=N)N)C(=O)N[C@H](C(=O)N[C@@H](Cc1c[nH]c2ccccc12)C(=O)N[C@@H](Cc1ccc(O)cc1)C(=O)N[C@@H](CCCNC(=N)N)C(=O)N[C@@H](CCCCN)C(=O)N[C@@H](C)C(=O)N[C@@H](Cc1c[nH]c2ccccc12)C(=O)N[C@@H](Cc1cnc[nH]1)C(=O)N[C@H](C(=O)N[C@@H](CC(C)C)C(=O)NCC(=O)N[C@@H](CCCCN)C(=O)N[C@H](C(N)=O)C(C)C)C(C)C)[C@@H](C)O`, the growth was 24.5% (inactive). As for `CC(=O)N1N=C(c2ccc(F)cc2)CC1c1sc(N(C)Cc2ccccc2)nc1Cl` (centres undefined), the growth is 97.6% (inactive). Same read-out and setting: to `Cn1ccnc1CN1CCSC(C(=O)Nc2ccccc2)C1` (centres undefined) belongs 92.9% (inactive); to `COc1ccc(/C=C2/C(=O)N=C3N2NC(c2ccccc2)=CN3c2ccccc2)cc1`, 103% (inactive); to `Cc1oc2c(Cc3ccc(NC(=O)c4ccc(Cl)cc4)cc3)ncnc2c1C(=O)NO`, 95.3% (inactive). For `CCN1CCN(C(=O)[C@]23CC[C@@H](C)[C@H](C)[C@@H]2C2=CC[C@@H]4[C@@]5(C)CCC(=O)C(C)(C)[C@@H]5CC[C@@]4(C)[C@]2(C)CC3)CC1`, the growth is 24.8% (inactive).

Regarding `CC/C=C\C/C=C\C[C@H](O)C/C=C1/C(=O)C=C[C@@H]1C/C=C\CCCC(=O)OC`, the growth was -8.95% (active). The same measure, in the same setting: with `COc1ccc(-c2nnc3n(C)c(=O)c4ccccc4n23)cc1O` the figure was 11.6% (inactive); with `Cc1ccc(NC(=O)c2ccc(CN3CCN(C)CC3)cc2)cc1Nc1nccc(-c2cccnc2)n1`, 84.9% (inactive) and 66.4% (inactive). For the molecule `OCCN1CCN(CC/C=C2\c3ccccc3Sc3ccc(Cl)cc32)CC1`, the growth was 47.6% (inactive) and 31% (inactive). Consider `COc1cc(-c2nn(-c3cccc(NC(=O)CCN4CCN(C)CC4)c3)cc2-c2ccncc2)ccc1Cl`, for which the growth is -6.03% (active). `Cc1cnc(C(=O)NNc2nc3sc4c(c3c(=O)[nH]2)C(C)CCC4)cn1` (centres undefined): the growth was 23.4% (inactive). Still for that read-out and setting: to `Cc1nc(-n2[nH]c(=O)ccc2=O)sc1N=Nc1ccccc1` belongs 99.3% (inactive). With `CC(=O)c1c(C)nc(SCC(=O)Nc2ccc(Cl)cc2)n1-c1ccc(Cl)cc1`, the growth is 91.3% (inactive).

In the case of `C[N+]1=C(/C=C\C=C\c2ccccc2)C(C)(C)c2ccccc21`, the growth is 72.4% (inactive).

As to `COc1cc(/C=C(/c2ccccc2)[N+](=O)[O-])c(OC)c2c1OCO2`, the growth was 28.8% (inactive). For `C=C1C(=O)O[C@H]2[C@H]1CC/C(COC(=O)NCCCCNC(=O)OC/C1=C/CC[C@@]3(C)O[C@H]3[C@H]3OC(=O)C(=C)[C@@H]3CC1)=C\CC[C@@]1(C)O[C@@H]21`, the growth is 99% (inactive). Regarding `COc1ccc(N2CCN(S(=O)(=O)c3oc(-c4ccccc4)nc3C#N)CC2)cc1`, the growth was 104% (inactive).
